Anthrax LF inh2: Bacillus anthracis LF protease inhibitors, primary screen, biochemical, multiplex microsphere, MLPCN library; Lethal factor (Bacillus anthracis), P15917; multiplex microsphere protease cleavage assay; inhibition, % at 10 µM; 360,000 compounds, 0.12% hits; AID 588501, 2011; also: plate controls were buffer without enzyme for full effect and enzyme alone for no effect
MazF activator: activators of E. coli MazEF toxin-antitoxin RNase, primary screen, biochemical, fluorescence, uHTS | 350,000 compounds, 0.32% hits | activation, % at 20 µM | FAM/BHQ RNA-DNA oligo cleavage fluorescence, 5 h; in the data active = activation above about 50%
Target sequence (P0AE70 whole entry, looked up): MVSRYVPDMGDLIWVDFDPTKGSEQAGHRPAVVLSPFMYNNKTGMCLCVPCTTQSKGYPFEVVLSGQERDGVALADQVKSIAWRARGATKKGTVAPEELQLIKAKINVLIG
Bead autofluor: flagged as autofluorescent in microsphere protease counterscreen; 360,000 compounds, 3.1% hits; compound autofluorescence counterscreen, microsphere flow cytometry; hits give high values; fluorescence intensity (no concentration beside the values); in the data active = fluorescence intensity above about 16000; inconclusive = no clear call, values can overlap the other calls
BoNT-A LC inh2: BoNT/A light chain protease inhibitors, primary screen, biochemical, flow cytometry, MLPCN library; AID 588499, 2011; Botulinum neurotoxin type A light chain protease (Clostridium botulinum A str. ATCC 3502); 360,000 compounds, 0.17% hits; inhibition, % at 10 µM; multiplex microsphere protease substrate cleavage; also: plate controls were buffer without enzyme for full effect and enzyme alone for no effect
BoNT-F LC inh: BoNT/F light chain protease inhibitors, primary screen, biochemical, flow cytometry, MLPCN library. 360,000 compounds, 0.22% hits. Multiplex microsphere protease cleavage assay. inhibition, % at 10 µM. Botulinum neurotoxin type F light chain protease (Clostridium botulinum). AID 588497, 2011; in the data active = inhibition above about 35%, passing the limit was not always enough; inconclusive = no clear call, values can overlap the other calls; also: plate controls were buffer without enzyme for full effect and enzyme alone for no effect
An asterisk follows results filed as active; ? = inconclusive; / = no result shown. Sampled rows, rich in hits. Any-hit rate of the full collection: about 3.6%. Rule as the data show it, unless noted: active = inhibition above about 30%; inconclusive = no clear call, values can overlap the other calls; inactive = below that.

SMILES	Anthrax LF inh2	MazF activator	Bead autofluor	BoNT-A LC inh2	BoNT-F LC inh
O=C(NCc1nnc(SCC(=O)N2CCN(c3ccccc3)CC2)o1)c1c(F)cccc1Cl	5.4	3.3	5713	-0.8	-16.0
O=C(CSc1nnc(Cc2ccccc2)o1)NCc1ccco1	-8.7	1.4	21761*	1.1	1.0
Cc1cc(Cl)cc2c(N=Nc3ccccc3C(=O)O)c(O)[nH]c12	2.0	-17.7	4097	-2.6	-3.9
O=C(c1cc(-c2ccccc2O)on1)N1CCc2ccccc2C1	0.3	-1.4	6115	0.4	-3.5
COCCn1c(N)c(Sc2ccccc2)c(=O)[nH]c1=O	3.2	3.1	3979	-1.3	-2.5
CCc1ccc2nc(N3C(=O)C(O)=C(C(=O)c4ccco4)C3c3cccs3)sc2c1 (stereo not given)	-11.7	78.8*	3408	0.2	-20.1
CCOC(=O)c1oc2cccc(O)c2c1CN1CCOCC1	-0.9	-1.6	8466	-0.2	3.3
CCN(CC(=O)Nc1c(F)cccc1F)C(=O)c1ccc(N2CCCC2=O)cc1	-1.0	4.3	?	-1.0	-5.9
CCOC(=O)c1ccc(N2C(=O)CC(N3CCN(Cc4ccccc4)CC3)C2=O)cc1 (stereo not given)	-6.0	0.9	2513	-0.1	-1.9
CCOC(=O)C1(S(=O)(=O)c2ccc(Cl)cc2)CCN(Cc2ccc(C)cc2)CC1	-9.0	1.6	20535*	0.0	-4.0
Cc1cn(CC(=O)NCCN2CCOCC2)c(=O)[nH]c1=O	-2.1	2.6	3548	-0.1	-0.6
COc1ccc(N2CCN(C(=O)CSc3nnc4n3C(C)(C)Cc3ccccc3-4)CC2)cc1	-1.9	2.8	22079*	1.7	1.0
COc1ccc(C(=O)NC2CCC(O)CC2)cc1S(=O)(=O)NCc1ccc(Cl)cc1 (stereo not given)	/	-19.9	/	/	/
CCCCOC(=O)Nc1ccc(C(=O)OC)cc1	-1.5	10.2	21923*	0.4	1.0
C[C@H](CO)N1C[C@H](C)[C@@H](CN(C)S(=O)(=O)c2ccccc2C#N)OCc2cn(nn2)CCCC1=O	0.2	6.6	3043	-0.8	-5.1
CN(C)c1ccc(N=Cc2nc(-c3ccccc3)oc2O)cc1	-2.1	245.9*	3171	0.5	8.2
CCCC#Cc1ccc2c(c1)O[C@H](CN(C)S(=O)(=O)c1cccc(OC)c1)[C@H](C)CN([C@H](C)CO)S2(=O)=O	-3.4	5.7	3817	0.0	0.5
Cn1nnnc1SCc1ccccc1F	-1.1	2.8	22071*	-0.5	-1.1
COc1ccc(-c2ccc(C(=O)NCc3ccc(N(C)C)cc3)c3occc23)c(C)c1	1.3	/	3965	-0.9	-2.9
CCc1ccc(C(C)NC(=O)/C=C/c2ccc(Br)cc2)cc1 (stereo not given)	-1.1	0.5	22674*	-0.8	1.7
CN1NC(c2ccccc2)NN(C)C1=O	-9.9	/	4258	1.0	-0.6
O=C(CCSc1ccc(Cl)cc1)c1ccco1	-7.3	5.8	3014	-4.7	-8.6
CC1(C)Cc2ccccc2-c2nnc(SCC(=O)N3CCc4ccccc43)n21	-2.9	-31.0	24428*	-2.5	-2.7
CSc1ccc(-c2c(C#N)c(N)nc3c2CCCC3)cc1	-1.0	10.1	8822	0.9	0.1
COc1ccc(C(=O)NCc2ccc(N3CCN(C(=O)OC(C)(C)C)CC3)cc2)cc1	-2.0	5.4	22812*	-1.7	-4.7
SMILES	Anthrax LF inh2	MazF activator	Bead autofluor	BoNT-A LC inh2	BoNT-F LC inh
COc1ccc(-c2cn3c(C)c(C(=O)NC(C)C)sc3n2)cc1	-7.9	1.0	23094*	-1.1	-1.6
CC(C)(C)NC(=O)NC(=O)COC(=O)CCCc1c[nH]c2ccccc12	-3.4	-5.5	24864*	-2.8	-9.1
COc1ccc(NC(=O)c2ccc(S(=O)(=O)N3CCOCC3)cc2)c(OC)c1	-2.4	2.4	24065*	-3.3	-6.3
Cc1ccc(C(CC(=O)NCCCN(C)C)c2ccc(OC(C)C)cc2)cc1 (stereo not given)	9.6	9.4	3413	-2.1	?
COc1cc(-c2nnc3sc(-c4ccco4)nn23)cc(OC)c1OC	-2.2	-8.0	23532*	?	-5.1
O=C(O)c1ccc(-n2nc(C(F)(F)F)c3c2-c2ccoc2CC3)cc1	1.2	2.8	21579*	-5.9	-5.9
Cc1cc(-c2csc(NC(=O)c3cc4ccccc4o3)n2)c(C)n1C	6.7	10.9	23885*	-0.4	-3.2
CCN(CC)c1ccc(C=NNc2ccc([N+](=O)[O-])cn2)cc1	1.5	75.5*	5173	1.6	16.0
CCc1ccccc1OCC(=O)N1CCN(c2ncccn2)CC1	/	0.2	/	/	/
CSc1nnc(N2C(=O)C(O)=C(C(=O)c3ccco3)C2c2ccccc2F)s1 (stereo not given)	-4.0	21.0	4375	-0.4	-4.0
Nc1cc(Cl)ccc1C(=O)OCC(=O)N1CCOCC1	0.2	-2.3	4448	2.0	-0.5
CCc1ccc2c(c1)C(c1cccs1)=NNC(c1cccnc1)=N2	-3.0	-4.1	19854*	?	1.6
CCN(CC)c1cc(C)c(C#N)c2nc3ccccc3n12	-11.4	11.3	4281	-7.6	?
c1ccc(Cn2nnc3c(N4CCCC4)ncnc32)cc1	0.5	-3.2	16477*	-1.2	-4.4
O=C(c1ccccc1Cl)N1CCc2ccccc2C1	-2.4	-8.3	17580*	-5.2	-7.4
CCCCOc1ccccc1NC(=O)CSc1nnnn1C(C)(C)C	-1.6	8.9	17476*	-3.6	-5.3
O=C(COc1cccc(C(F)(F)F)c1)NNC(=O)c1ccc(=O)[nH]c1	4.5	5.0	3410	0.9	1.8
Cc1ccc(C(=O)NCC(=O)N2CCN(c3ccccc3O)CC2)s1	-4.7	-16.4	2838	0.3	-5.6
Nc1nnc(CCN2C(=O)CSC2=O)s1	-0.4	-7.7	24168*	-2.3	-3.7
CC(c1ccncc1)C(C)c1ccncc1 (stereo not given)	-7.1	7.7	4108	0.3	-4.3
CCOC(=O)N1CCN(S(=O)(=O)c2ccc(F)c(C(=O)Nc3cc(C)cc(C)c3)c2)CC1	-2.8	1.1	22579*	2.3	3.0
CCCCCCOc1cccc(N)c1	-4.4	3.9	22320*	2.1	1.1
C[C@@H](NC(=O)[C@@H]1Cc2ccccc2CN1)C(=O)Nc1ccc2c(c1)OCCO2	0.9	-19.4	4279	0.4	-3.9
CCCN(CCC)C(=S)NC(=O)c1ccc(Cl)cc1Cl	2.0	3.7	21981*	1.4	2.8
CC1(C(=O)NCCC(F)(F)F)Cc2c(-c3ccccc3)ccnc2O1 (stereo not given)	-2.0	/	3688	-0.2	4.0
Cc1c(Cl)cccc1NC(=S)N(CCN(C)C)C(C)c1ccccn1 (stereo not given)	-1.6	5.4	4237	-0.2	0.4
CCOC(=O)c1sc(-c2ccc(Br)cc2)cc1N	-2.8	-1.1	18598*	3.8	1.7

Screening results (PubChem BioAssay)
